# Laboratory results reported in PubChem BioAssay (NCATS).
# Records with an inconclusive call do not appear. A call without a number means that no potency is given here. The source made the active and inactive calls. Unless noted, the call rests on the fitted dose curve; in most records, active means well fitted inhibition curve with a large enough effect; inconclusive means small, poorly fitted or top-dose-only effect; inactive means flat fitted curve, though single readings scatter.
# How the values were obtained:
# [1] = AP1 Signaling Pathway (AID 357; active means well fitted curve in either direction with a large enough effect, not every such curve was filed as active); details: ME-180 AP-1-bla reporter, EGF-induced, beta-lactamase ratio, 5 h; series mostly up to 17.2 µM
# Method in brief: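 ME-180 cells with beta-lactamase reporter under AP-1 response element, stimulated with EC50 EGF; compounds tested in titration series, 5 h at 37 °C. CCF4 substrate added 2.5 h at room temperature; 460/530 nm emission ratio gave %activity and AC50.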
# [2] = target: Cytochrome P450 1A2 (Homo sapiens) (UniProt P05177); assay: p450-cyp1a2 (AID 410; calls by dose curve); details: recombinant CYP1A2, luciferin-ME demethylation, luminescence; series mostly up to 25.6 µM
# Method in brief: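 Inhibition was calculated relative to 57 uM furafylline (full inhibition). The reaction used human CYP1A2 at 20nM with Luciferin-ME at its Km, 100uM, driven by an NADPH-regenerating system for 60 min at room temperature.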
# [3] = NFAT Signaling Pathway (AID 444; active means well fitted curve in either direction with a large enough effect, not every such curve was filed as active;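 further: carbachol stimulus at about its EC50 of 1 µM final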); details: Jurkat NFAT-bla M1, carbachol, beta-lactamase ratio, 5 h; at 17.2 µM (top of the series) unless noted
# Method in brief: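 Read-out: CCF4 FRET ratio (460 nm/530 nm) after 1 h RT dye loading, used for %activity and AC50 from titration series. Cells: Jurkat NFAT-β-lactamase/M1 line, treated with compound plus 1 uM carbachol for 5 h, 37 °C.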
# [4] = Stat Signaling Pathway (AID 446; active means well fitted curve in either direction with a large enough effect, not every such curve was filed as active;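 further: ME-180 cervical cancer cells given 40 pM IL-6 alongside compound; SIE-controlled beta-lactamase reporter measured as 460/530 nm FRET emission ratio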); details: ME-180 SIE beta-lactamase reporter, IL-6 stimulated, 5 h; series mostly up to 17.2 µM
# Method in brief: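 ME-180 cells carrying a SIE-driven beta-lactamase reporter are stimulated with 40 pM IL-6 for 5 h at 37C in the presence of compound. The 460/530 nm FRET substrate ratio is read after 2.5 h at RT. Data are normalised to 300 pM IL-6 and to 125 nM JAK inhibitor controls.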
# [5] = target: Glucocorticoid receptor (Homo sapiens) (UniProt P04150); assay: GR-GFP Redistribution (AID 450;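 active means compounds whose dose series gives a full or clear partial fitted curve of increased nuclear translocation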; further: potency means the concentration at half of the fitted maximal effect); details: U2OS GR-GFP nuclear translocation, laser cytometry, 2 h
# [6] = target: Glucocorticoid receptor (Homo sapiens) (UniProt P04150); assay: GR-EFC Redistribution (AID 451; calls by dose curve; further: potency means the concentration at half of the fitted maximal effect); details: CHO-K1 GR-EFC translocation, beta-gal luminescence, 2 h
# Method in brief: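 Translocation of GR-ED fusion to nuclear EA restores b-gal, read by luminescence after 1 h room-temperature detection. Engineered CHO-K1 biosensor cells, 1,000/well, exposed 2 h at 37 C to titrations up to 46 uM final.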
# [7] = target: Mitogen-activated protein kinase 10 (Mus musculus) (UniProt Q61831); assay: JNK3 AlphaScreen Assay (AID 530; active means well fitted curve in either direction with a large enough effect, not every such curve was filed as active;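 further: kinase came from lysate of stimulated human HepG2 cells; signal reports phosphorylation of biotinylated GST-cJun 1-79 at Ser73 with 10 µM ATP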); details: JNK3 lysate, c-Jun phosphorylation; series mostly up to 25.6 µM
# Method in brief: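 Room-temperature AlphaScreen kinase assay; pre-activated HepG2 lysate as JNK3 source, biotin-GST-cJun(1-79) substrate, 10 uM ATP, compound 15 min preincubation.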
# [8] = target: 3',5'-cyclic-AMP phosphodiesterase 4B (Homo sapiens) (UniProt Q07343); assay: qHTS Assay for Inhibitors of PDE-IV (AID 607; active means well fitted activation curve with a large enough effect in the main read-out, with a control signal flat, not every such curve was filed as active); details: HEK293 ACTOne CNG channel cells, membrane potential fluorescence; series mostly up to 22.9 µM
# Method in brief: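 HEK293 ACTOne cells with CNG channel (1000/well), endogenous PDE4; membrane potential dye, compounds up to 22.9 uM final. Fluorescence Ex 535/Em 590; RO 20-1724 (100 uM final) as reference.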
# [9] = qHTS Assay for Lipid Storage Modulators (AID 1519; calls by dose curve); details: Drosophila S3 cells, BODIPY lipid droplet/cell ratio, laser cytometry, cells loaded with oleic acid; for activity change, negative = inhibition: at 25.7 µM (top of the series)
# Method in brief: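 Cells seeded at 5,000 per well were treated with compounds over a concentration series and loaded with oleic acid (400 uM, as added). Lipid droplet fluorescence (488 nm excitation, 500-530 nm channel) was read by laser-scanning cytometry and normalized to 20 uM Triacsin C.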
# [10] = target: Ubiquitin carboxyl-terminal hydrolase 1 (Homo sapiens) (UniProt O94782); assay: Inhibitors of USP1/UAF1: Pilot qHTS (AID 504865); details: purified USP1/UAF1, Ub-rhodamine cleavage fluorescence; series mostly up to 114 µM;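 further: rhodamine fluorescence freed from ubiquitin-rhodamine substrate followed over time; top concentration of the series differs between compounds; nearly all actives have a fitted effect of over 35% in size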
# Method in brief: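 USP1/UAF1 complex (1nM) preincubated with compound 15 min at room temperature, then Ub-Rho substrate (150nM final) added. Fluorescence read kinetically at 480/540 nm, 6 reads every 60 seconds. Buffer: 50mM HEPES pH 7.8, 0.5mM EDTA, 0.1 mg/ml BSA, 1mM TCEP, 0.01% Tween-20.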
# [11] = target: Luciferin 4-monooxygenase (Photinus pyralis) (UniProt P08659); assay: Biochemical firefly luciferase enzyme assay for NPC (AID 624030);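 further: purified P. pyralis luciferase at 10 nM with luciferin and ATP substrate; nearly all actives have a fitted effect of over 70% in size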; details: purified P. pyralis luciferase, luminescence, 5 min; series mostly up to 24.9 µM
# Method in brief: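 Direct inhibition of firefly luciferase enzyme (10 nM final, 50 mM Tris Acetate) assessed by luminescence within 5 minutes. Percent activity scaled between DMSO and PTC124 positive control, with concentration-effect curves classified by fit quality and response.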
# [12] = qHTS profiling for inhibitors of Plasmodium falciparum proliferation (AID 504749); further: nearly all actives have a fitted effect of over 60% in size; details: P. falciparum in erythrocytes, SYBR Green DNA, 72 h, at 12.8 µM (top of the series)
# Method in brief: (§1)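 Three-day growth assay of blood-stage parasites in erythrocytes (0.3% parasitemia, 2.5% hematocrit) at 37 C, 5% CO2, quantified by SYBR Green DNA staining after overnight detergent lysis.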
# C2A = assay: as above; details: P. falciparum in erythrocytes, SYBR Green DNA, 72 h; series mostly up to 12.8 µM
# Method in brief: as §1
# CP217 = assay: as above; details: P. falciparum in erythrocytes, SYBR Green DNA, 72 h; series mostly up to 12.8 µM
# Method in brief: as §1
# CP238 = assay: as above; details: P. falciparum in erythrocytes, SYBR Green DNA, 72 h; series mostly up to 12.8 µM
# Method in brief: as §1
# CP250 = assay: as above; details: P. falciparum in erythrocytes, SYBR Green DNA, 72 h; series mostly up to 12.8 µM
# Method in brief: as §1
# FAB9 = assay: as above; details: P. falciparum in erythrocytes, SYBR Green DNA, 72 h; series mostly up to 12.8 µM
# Method in brief: as §1
# JCK = assay: as above; details: P. falciparum in erythrocytes, SYBR Green DNA, 72 h; series mostly up to 12.8 µM
# Method in brief: as §1
# PC49 = assay: as above; details: P. falciparum in erythrocytes, SYBR Green DNA, 72 h; series mostly up to 12.8 µM
# Method in brief: as §1
# SC27B = assay: as above; details: P. falciparum in erythrocytes, SYBR Green DNA, 72 h; series mostly up to 12.8 µM
# Method in brief: as §1
# [13] = measured here: cell count channel max response
# [14] = measured here: lipid channel max response
# Chain of Ubiquitin carboxyl-terminal hydrolase 1 (Homo sapiens) (O94782 whole entry, looked up): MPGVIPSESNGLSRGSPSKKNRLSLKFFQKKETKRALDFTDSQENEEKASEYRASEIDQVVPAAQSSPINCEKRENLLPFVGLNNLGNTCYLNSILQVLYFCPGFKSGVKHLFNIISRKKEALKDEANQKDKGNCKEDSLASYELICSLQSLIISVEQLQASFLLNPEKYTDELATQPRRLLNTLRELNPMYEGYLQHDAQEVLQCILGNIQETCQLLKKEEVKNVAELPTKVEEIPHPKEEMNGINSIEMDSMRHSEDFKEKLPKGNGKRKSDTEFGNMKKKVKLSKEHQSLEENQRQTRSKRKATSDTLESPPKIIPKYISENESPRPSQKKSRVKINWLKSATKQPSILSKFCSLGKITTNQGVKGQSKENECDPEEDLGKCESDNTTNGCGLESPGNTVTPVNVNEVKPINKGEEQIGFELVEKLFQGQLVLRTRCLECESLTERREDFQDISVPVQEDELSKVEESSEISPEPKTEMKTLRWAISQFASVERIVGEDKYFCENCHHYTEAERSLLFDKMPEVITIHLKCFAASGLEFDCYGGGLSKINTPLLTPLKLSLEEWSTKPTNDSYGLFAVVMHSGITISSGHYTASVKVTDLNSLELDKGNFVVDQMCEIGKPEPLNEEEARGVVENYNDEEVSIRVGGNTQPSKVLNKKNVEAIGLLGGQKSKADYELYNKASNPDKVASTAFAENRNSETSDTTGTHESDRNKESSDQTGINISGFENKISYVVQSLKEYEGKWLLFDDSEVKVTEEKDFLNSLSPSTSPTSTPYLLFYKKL
# Chain of Cytochrome P450 1A2 (Homo sapiens) (P05177 whole entry, looked up): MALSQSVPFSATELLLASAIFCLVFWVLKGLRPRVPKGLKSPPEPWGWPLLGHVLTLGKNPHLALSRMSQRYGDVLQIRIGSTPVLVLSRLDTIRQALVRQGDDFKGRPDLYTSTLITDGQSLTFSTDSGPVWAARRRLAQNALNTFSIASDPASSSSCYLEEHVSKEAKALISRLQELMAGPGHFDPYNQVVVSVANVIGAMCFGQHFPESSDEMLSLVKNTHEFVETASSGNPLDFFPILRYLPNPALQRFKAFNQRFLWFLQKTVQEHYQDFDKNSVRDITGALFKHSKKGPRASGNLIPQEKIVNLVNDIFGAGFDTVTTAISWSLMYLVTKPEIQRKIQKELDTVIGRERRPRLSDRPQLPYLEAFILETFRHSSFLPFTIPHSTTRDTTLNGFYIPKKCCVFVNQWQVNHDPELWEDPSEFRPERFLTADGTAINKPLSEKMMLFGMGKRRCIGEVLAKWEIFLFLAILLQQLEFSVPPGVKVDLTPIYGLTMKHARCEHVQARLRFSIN
# Chain of Glucocorticoid receptor (Homo sapiens) (P04150 whole entry, looked up, the tested form may be a part): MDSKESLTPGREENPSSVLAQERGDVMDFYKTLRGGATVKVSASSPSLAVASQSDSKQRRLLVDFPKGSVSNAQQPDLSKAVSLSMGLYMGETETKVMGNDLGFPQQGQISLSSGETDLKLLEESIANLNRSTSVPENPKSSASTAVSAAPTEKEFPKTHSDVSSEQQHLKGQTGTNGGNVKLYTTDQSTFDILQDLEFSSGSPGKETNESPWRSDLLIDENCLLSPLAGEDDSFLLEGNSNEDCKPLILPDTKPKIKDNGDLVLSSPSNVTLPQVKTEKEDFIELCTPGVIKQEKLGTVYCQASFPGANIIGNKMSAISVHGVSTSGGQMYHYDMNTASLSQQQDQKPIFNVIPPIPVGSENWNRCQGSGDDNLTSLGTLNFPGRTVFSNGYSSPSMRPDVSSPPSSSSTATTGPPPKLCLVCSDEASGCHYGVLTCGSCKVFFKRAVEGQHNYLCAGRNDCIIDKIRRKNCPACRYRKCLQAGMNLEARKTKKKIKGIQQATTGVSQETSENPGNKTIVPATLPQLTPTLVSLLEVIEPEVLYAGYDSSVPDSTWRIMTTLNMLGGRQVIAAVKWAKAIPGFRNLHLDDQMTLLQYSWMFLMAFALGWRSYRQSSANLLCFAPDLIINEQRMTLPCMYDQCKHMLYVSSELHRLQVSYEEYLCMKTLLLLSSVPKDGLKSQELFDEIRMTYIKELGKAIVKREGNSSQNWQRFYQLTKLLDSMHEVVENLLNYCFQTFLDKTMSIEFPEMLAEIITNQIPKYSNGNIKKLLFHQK
# Chain of 3',5'-cyclic-AMP phosphodiesterase 4B (Homo sapiens) (Q07343 whole entry, looked up): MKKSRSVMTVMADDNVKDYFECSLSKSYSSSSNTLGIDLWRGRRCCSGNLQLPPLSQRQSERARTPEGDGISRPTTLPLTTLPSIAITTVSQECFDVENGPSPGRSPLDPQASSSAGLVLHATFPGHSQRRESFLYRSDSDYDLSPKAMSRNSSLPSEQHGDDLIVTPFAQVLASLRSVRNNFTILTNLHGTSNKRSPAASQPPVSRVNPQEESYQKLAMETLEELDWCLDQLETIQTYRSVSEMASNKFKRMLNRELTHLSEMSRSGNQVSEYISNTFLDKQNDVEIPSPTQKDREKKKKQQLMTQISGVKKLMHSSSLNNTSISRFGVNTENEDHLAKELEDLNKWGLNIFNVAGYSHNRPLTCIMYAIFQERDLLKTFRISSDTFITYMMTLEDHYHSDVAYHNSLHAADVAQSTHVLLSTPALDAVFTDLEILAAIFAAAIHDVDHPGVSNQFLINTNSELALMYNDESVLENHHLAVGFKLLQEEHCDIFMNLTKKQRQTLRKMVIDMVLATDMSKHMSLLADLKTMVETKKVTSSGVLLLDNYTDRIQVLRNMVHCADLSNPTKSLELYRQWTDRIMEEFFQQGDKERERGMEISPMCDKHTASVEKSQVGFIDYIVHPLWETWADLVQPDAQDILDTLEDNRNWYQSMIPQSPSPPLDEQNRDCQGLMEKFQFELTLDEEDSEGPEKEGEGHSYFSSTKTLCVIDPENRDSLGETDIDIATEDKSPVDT
# Chain of Luciferin 4-monooxygenase (Photinus pyralis) (P08659 whole entry, looked up): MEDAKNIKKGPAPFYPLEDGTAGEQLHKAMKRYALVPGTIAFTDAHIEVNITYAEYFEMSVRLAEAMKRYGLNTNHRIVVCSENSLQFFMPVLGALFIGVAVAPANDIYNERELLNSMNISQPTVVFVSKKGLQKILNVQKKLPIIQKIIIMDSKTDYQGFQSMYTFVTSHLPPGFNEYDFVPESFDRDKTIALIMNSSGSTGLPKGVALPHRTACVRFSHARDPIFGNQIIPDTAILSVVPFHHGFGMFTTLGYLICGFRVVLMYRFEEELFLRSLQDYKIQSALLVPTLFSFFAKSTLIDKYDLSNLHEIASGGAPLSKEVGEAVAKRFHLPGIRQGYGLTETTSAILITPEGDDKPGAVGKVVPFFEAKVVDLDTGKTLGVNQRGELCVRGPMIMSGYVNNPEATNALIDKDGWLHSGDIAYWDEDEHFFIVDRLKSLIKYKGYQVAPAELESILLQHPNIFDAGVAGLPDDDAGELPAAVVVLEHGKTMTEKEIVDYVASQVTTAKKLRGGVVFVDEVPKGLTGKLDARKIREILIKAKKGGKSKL
compound,measurement,setting,value
O=C(O)[C@@H]1CCCNC1,outcome,[1],inactive
same,Potency,[2],inactive
same,"activity change, negative = inhibition",[3],-10.3% (inactive)
same,outcome,[4],inactive
same,Potency,[5],> 20.6 µM (inactive)
same,Potency,[6],> 20.6 µM (inactive)
same,Potency,[7],inactive
same,outcome,[8],inactive
same,"activity change, negative = inhibition",[9],-1.28% (inactive)
same,max response,[9]; [13],-8.86%
same,max response,[9]; [14],-11.3%
same,Potency,[10],inactive
CC1(C)O[C@@H]2C[C@H]3[C@H]4C[C@H](F)C5=CC(=O)CC[C@]5(C)[C@@H]4[C@H](O)C[C@]3(C)[C@]2(C(=O)CO)O1,outcome,[1],inactive
same,Potency,[2],inactive
same,"activity change, negative = inhibition",[3],-4.77% (inactive)
same,outcome,[4],inactive
same,Potency,[5],0.00126 µM (active)
same,Potency,[6],0.0188 µM (active)
same,Potency,[7],inactive
same,outcome,[8],inactive
same,"activity change, negative = inhibition",[9],-1.62% (inactive)
same,max response,[9]; [13],-9.46%
same,max response,[9]; [14],-9.41%
same,Potency,[10],inactive
same,Potency,[11],inactive
same,"activity, negative = inhibition",[12]; parasite line A,-10.9% (inactive)
same,"activity, negative = inhibition",[12]; parasite line B,-1.91% (inactive)
same,Potency,C2A,inactive
same,Potency,CP217,inactive
same,Potency,CP238,inactive
same,Potency,CP250,inactive
same,Potency,FAB9,inactive
same,Potency,JCK,inactive
same,Potency,PC49,inactive
same,Potency,SC27B,inactive
C[C@H](N)CCCC(C)(C)O,outcome,[1],inactive
same,Potency,[2],inactive
same,"activity change, negative = inhibition",[3],-3.85% (inactive)
same,outcome,[4],inactive
same,Potency,[5],> 20.6 µM (inactive)
same,Potency,[6],> 20.6 µM (inactive)
same,Potency,[7],inactive
same,outcome,[8],inactive
same,"activity change, negative = inhibition",[9],-0.344% (inactive)
same,max response,[9]; [13],0.317%
same,max response,[9]; [14],0.936%
same,Potency,[10],inactive
C[C@]12C=CC(=O)C=C1CC[C@@H]1[C@H]3C[C@@H](O)[C@](O)(C(=O)CO)[C@@]3(C)C[C@H](O)[C@]12F,outcome,[1],inactive
same,Potency,[2],inactive
same,"activity change, negative = inhibition",[3],7.24% (inactive)
same,outcome,[4],inactive
same,Potency,[5],0.108 µM (active)
same,Potency,[6],0.0827 µM (active)
same,Potency,[7],inactive
same,outcome,[8],inactive
same,"activity change, negative = inhibition",[9],-1.03% (inactive)
same,max response,[9]; [13],6.41%
same,max response,[9]; [14],6.57%
same,Potency,[10],inactive
C[C@@H]1C(=O)O[C@@H]2C[C@]34[C@H]5C[C@@H](C(C)(C)C)[C@@]36[C@@H](OC(=O)[C@@H]6O)O[C@@]4(C(=O)O5)[C@@]12O,outcome,[1],inactive
same,Potency,[2],inactive
same,"activity change, negative = inhibition",[3],0.0686% (inactive)
same,outcome,[4],inactive
same,Potency,[5],> 20.6 µM (inactive)
same,Potency,[6],> 20.6 µM (inactive)
same,Potency,[7],inactive
same,outcome,[8],inactive
same,"activity change, negative = inhibition",[9],-0.102% (inactive)
same,max response,[9]; [13],-9.92%
same,max response,[9]; [14],-6.41%
same,Potency,[10],inactive
CC[C@@H]1OC(=O)[C@H](C)[C@H](O[C@@H]2C[C@](C)(OC)[C@H](O)[C@H](C)O2)[C@H](C)[C@H](O[C@@H]2O[C@@H](C)C[C@@H](N(C)C)[C@@H]2O)[C@](C)(O)C[C@H](C)C(=NOCOCCOC)[C@H](C)[C@H](O)[C@]1(C)O,outcome,[1],inactive
same,Potency,[2],inactive
same,"activity change, negative = inhibition",[3],-1.03% (inactive)
same,outcome,[4],inactive
same,Potency,[5],> 20.6 µM (inactive)
same,Potency,[6],> 20.6 µM (inactive)
same,Potency,[7],inactive
same,outcome,[8],inactive
same,"activity change, negative = inhibition",[9],0.83% (inactive)
same,max response,[9]; [13],-2.35%
same,max response,[9]; [14],-1.19%
same,Potency,[11],inactive
same,"activity, negative = inhibition",[12]; parasite line B,-20.4% (inactive)
same,Potency,C2A,inactive
same,Potency,CP217,inactive
same,Potency,CP238,inactive
same,Potency,CP250,inactive
same,Potency,FAB9,inactive
same,Potency,JCK,inactive
same,Potency,PC49,inactive
same,Potency,SC27B,inactive
